IL-1B inflam inh – inhibitors of inflammasome signaling (IL-1 beta secretion); THP-1 LPS/ATP IL-1B secretion, AlphaLISA, 16 h; hits give low values; activity change, % at 57.5 µM; 4.7% of 360,000 active; AID 743279; in the data active means activity change below about -50%; inconclusive means mostly about -30% to -49%
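THP-1 cells pretreated 1 hr with compounds (up to 57.5 uM final), then stimulated with LPS (250 ng/mL final) plus ATP (1.25 mM final); secreted IL-1B measured by AlphaLISA after 16 hr, decreased signal indicating inhibition.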
12-LOX inh – ALOX12 (human) lipoxygenase inhibition. purified 12hLO, xylenol orange hydroperoxide absorbance. 1.1% of 580,000 active. Potency, µM (doses to about 108 µM), inactives show at the highest dose activity change, negative = inhibition, hits mostly inhibitors. AID 1671190; further: potency means the concentration at half of the fitted maximal effect
Target sequence (P18054 whole entry, looked up): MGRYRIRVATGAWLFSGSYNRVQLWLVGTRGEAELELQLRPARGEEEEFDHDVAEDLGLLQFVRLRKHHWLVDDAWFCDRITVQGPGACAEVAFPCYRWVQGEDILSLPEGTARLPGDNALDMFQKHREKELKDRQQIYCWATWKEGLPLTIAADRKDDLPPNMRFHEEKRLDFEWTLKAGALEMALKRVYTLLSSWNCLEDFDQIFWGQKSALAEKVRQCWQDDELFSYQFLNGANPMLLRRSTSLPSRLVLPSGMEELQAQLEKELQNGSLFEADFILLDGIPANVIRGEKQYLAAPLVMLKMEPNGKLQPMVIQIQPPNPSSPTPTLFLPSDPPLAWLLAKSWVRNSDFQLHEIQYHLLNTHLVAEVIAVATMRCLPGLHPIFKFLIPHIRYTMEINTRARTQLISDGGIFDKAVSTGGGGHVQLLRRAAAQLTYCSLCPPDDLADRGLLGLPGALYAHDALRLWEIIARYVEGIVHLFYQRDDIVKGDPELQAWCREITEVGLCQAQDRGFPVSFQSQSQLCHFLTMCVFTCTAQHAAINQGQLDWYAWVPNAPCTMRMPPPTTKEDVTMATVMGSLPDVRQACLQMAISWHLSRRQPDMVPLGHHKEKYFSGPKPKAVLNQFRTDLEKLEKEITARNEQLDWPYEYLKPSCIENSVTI
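Purified human 12hLO (150 nM final) in 25 mM Hepes, 0.01% Triton X-100, pH 7.0 was preincubated 15 min at room temperature with compound. Then 40 uM arachidonic acid was added, 30 min. Hydroperoxide was read by Fe-XO absorbance ratio 573/405 nm.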
HT1080NT lethal – kills 2HG-producing HT-1080-NT fibrosarcoma cells. Potency, µM (doses to about 46.1 µM), for inactives: at the highest dose activity, negative = less viability, hits mostly cytotoxic. AID 686970. 1.6% of 360,000 active. HT-1080-NT fibrosarcoma viability, CellTiter-Glo ATP luminescence, 48 h;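 further: NT is the 2HG producing partner of a matched IDH1 knockdown line; potency means the concentration at half of the fitted maximal effect; 0% = DMSO-treated cells and -100% = media-only wells without cells; nearly all actives have a fitted effect of over 55% in size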
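Luminescent CellTiter-Glo readout after 48 hours of compound exposure at 37 degrees C defined viability of HT-1080-NT cells. Activity was normalized to DMSO wells and cell-free media wells; concentration-response curves were fitted and assigned curve classes.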
HT1080 IDH1KD tx – toxicity to HT-1080 IDH1 knockdown cells (counter line); HT-1080 IDH1 knockdown viability, ATP luminescence, 48 h; Potency, µM (top dose mostly 46.1 µM), for the others: top-dose activity, negative = toxicity, most hits filed as cytotoxic; AID 686971; 2% of 360,000 active;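 further: potency means the concentration at half of the fitted maximal effect; 0% = DMSO wells and -100% = cell-free medium wells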
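Assay cells: HT-1080 with IDH1 knockdown, 750 per well, RPMI/5% FBS. Exposure: 48 h at 37 °C following 2 h pre-incubation. Read: CellTiter-Glo luminescence; fitted concentration-response, curve class assigned.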
DT40 TDP1 CPT – growth inhibition of DT40 Tdp1-/-;hTDP1 cells with camptothecin (screen for TDP1 inhibitors) | chicken DT40 Tdp1-/-;hTDP1 cells + 20 nM CPT, ATP luminescence, 48 h | Potency, µM (titrated, usually from 46.2 µM), for inactives: top-dose activity change, negative = growth inhibition, most hits filed as inhibitors | 12% of 420,000 active | AID 686979; further: potency means the concentration at half of the fitted maximal effect; nearly all actives have a fitted effect of over 55% in size
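Cell growth measured by CellTiter-Glo luminescence after a minimum 48 h, 37 C compound exposure with 20 nM CPT in Tdp1-knockout DT40 cells stably expressing hTDP1, seeded 400/well; qHTS titration format.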
DT40 TDP1 no CPT – qHTS for Inhibitors of human tyrosyl-DNA phosphodiesterase 1 (TDP1): qHTS in cells in absence of CPT | 15% of 420,000 active | Potency, µM (highest dose often 46.2 µM), without a hit: at the top dose activity change, negative = growth inhibition, actives largely listed as inhibitors | DT40 Tdp1-/- hTDP1 cells, no CPT, ATP luminescence, 48 h | AID 686978, 2013; further: potency means the concentration at half of the fitted maximal effect; nearly all actives have a fitted effect of over 55% in size
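Cells were dispensed at 400 per well, compounds added by pin tool, plates incubated ≥48 hr at 37 °C, then CellTiter-Glo added for 30 min at room temperature before luminescence reading. Line: DT40 Tdp1-/- complemented with hTDP1; camptothecin omitted.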
Starred values were filed as active, the others as inactive; i = inactive; ? = inconclusive; . = no result shown; [ ] = remark or other dose. The sample as a whole holds a higher share of hits than the screen did. Unless noted, the call rests on the fitted dose curve; in most records, active means well fitted curve in the direction sought with a large enough effect; inconclusive means small, poorly fitted or top-dose-only effect, or another doubt; inactive means no such curve, though single readings can be large; an effect the other way counts as inactive or inconclusive. Unless noted, on the % scale 0 is the no-effect control and ±100 the full control effect.

SMILES | IL-1B inflam inh | 12-LOX inh | HT1080NT lethal | HT1080 IDH1KD tx | DT40 TDP1 CPT | DT40 TDP1 no CPT
O=Cc1ccccc1-c1ccccc1F | . | 0%[12.5 µM] | . | . | . | .
O=C(Nc1ccccc1N1CCOCC1)c1cc(-c2ccco2)nc2ccccc12 | -17 | 0% | ? | -23% | 21µM* | 21µM*
Cc1cccc(C)c1OCC(=O)Nc1ccc2oc(C(F)(F)F)nc2c1 | . | 6% | . | . | . | .
CNC(=O)[C@@H]1CN(C(=O)c2cc(C)on2)C[C@H]1COC | . | 22% | . | . | . | .
COc1cccc(CNC(=O)c2ncoc2-c2cccc(C)c2)c1OC | . | 9% | . | . | . | .
CCCn1c(=O)n(CC(=O)Nc2ccccc2OC)c(=O)c2c1nc(C)n2CCOC | . | 21% | . | . | . | .
CC(=O)S[C@@H]1CC2=CC(=O)CC[C@]2(C)[C@H]2CC[C@@]3(C)[C@@H](CC[C@@]34CCC(=O)O4)[C@H]12 | -56* | 0% | ? | ? | 7.3µM* | 5.8µM*
CCCCn1c2ccc(F)cc2c2nnc(SCCN3CCOCC3)nc21 | -22 | -9% | ? | ? | ? | 29µM*
COc1cc(C2C(C#N)=C(N)Oc3cc(O)ccc32)cc2c1OCO2 (stereo not drawn) | 41 | ? | ? | 21µM* | ? | ?
COc1ccc(-c2ccc3c(c2)S(=O)(=O)c2cccc(C(=O)NC4CCCCC4)c2C3=O)cc1OC | 16 | . | 18% | 12% | 15µM* | 23µM*
COc1cccc(-c2nc(CS(=O)CC(=O)N3CCN(c4cccc(C(F)(F)F)c4)CC3)c(C)o2)c1 (stereo not drawn) | . | -29% | . | . | 13µM* | 13µM*
CCOc1ccc(-n2c(=S)sc3c(=O)[nH]c(SCC(=O)C(C)(C)C)nc32)cc1 | 36 | -27% | -23% | ? | 26µM* | 18µM*
c1cc2c(cc1Nc1nc(CN3CCOCC3)nc3sc4c(c13)CCCC4)CCC2 | . | 28% | . | . | . | .
CC(=O)NC1=NN(C(C)=O)C2(S1)C(=O)N(CC(C)C)c1ccc(Br)cc12 (stereo not drawn) | . | 24% | . | . | . | .
COc1c(CNCC(O)COc2c(C)cccc2C)c(C)nn1C (stereo not drawn) | . | -35% | . | . | . | .
COc1ccc(OC)c(NC(=O)Cn2cnc3ccc(S(=O)(=O)N4CCC(C)CC4)cc3c2=O)c1 | . | -16% | . | . | 23µM* | ?
O=c1c2ccccc2nc(SCc2cccc(F)c2)n1-c1cccc(S(=O)(=O)N2CCCC2)c1 | 0 | -11% | 3% | 8% | 12µM* | 18µM*
Cn1nnnc1NCc1ccc(-c2ccc(Br)cc2)o1 | . | -9% | . | . | . | .
O=C(Nc1ccc2ccccc2c1)C(c1ccccc1)n1c(=O)c(-c2cc3ccccc3[nH]2)nc2ccccc21 (stereo not drawn) | 67 | ? | -28% | -19% | ? | 16µM*
CC(C)CN1C(=O)c2cccn2CC1C(=O)NCCN1CCCCC1 (stereo not drawn) | . | 41% | . | . | . | .
CCC(C)N(CCNC(=O)Cn1nc(Cc2cccnc2)c2ccccc2c1=O)Cc1ccco1 (stereo not drawn) | . | 9% | . | . | . | .
CCOC(=O)C1=C(C)N(Cc2ccccc2)C(=O)NC1c1ccc(OC)cc1 (stereo not drawn) | -16 | -12% | 0% | 16% | -17% | -20%
CC(=O)c1c(CSc2ccccc2)oc2ccc(O)c(CN(C)C)c12 | -85* | ? | ? | ? | 23µM* | ?
CC(=O)c1ccc(S(=O)(=O)N2CCN(C(=O)COc3cccc(-n4cnnn4)c3)CC2)cc1 | . | -16% | . | . | . | .
COc1cccc(CNC(=O)C2CCN(c3nnc(-n4c(C)ccc4C)s3)CC2)c1OC | . | 3% | . | . | ? | -63%
SMILES | IL-1B inflam inh | 12-LOX inh | HT1080NT lethal | HT1080 IDH1KD tx | DT40 TDP1 CPT | DT40 TDP1 no CPT
CN1/C(=C\C=[N+](C)c2ccccc2)C(C)(C)c2ccccc21 | -95* | ? | 7.1µM* | ? | 1.2µM* | 1.3µM*
CC[C@@H]1C(=O)[C@H](Cc2ccccc2)[C@H]2CCCC(=O)N3CC[C@@H]1[C@@H]23 | 10 | ? | 10% | 10% | -5% | ?
Cc1ccoc1C(=O)N1CCCCC1C(=O)O (stereo not drawn) | 22 | -6% | 14% | -6% | ? | 18µM*
Cn1cc(C(=O)N2CCC3(CC2)CN(Cc2ccccc2)CC3CO)cn1 (stereo not drawn) | . | 52% | . | . | . | .
Cc1nc(C(F)(F)F)ccc1C(=O)N1CCC1(C)C(=O)NS(=O)(=O)c1cccc(F)c1 (stereo not drawn) | 23 | 45µM* | 17% | 23% | -7% | 1%
CCNC(=S)Nc1cccc(C(F)(F)F)c1 | . | -6% | . | . | . | .
CCCN(CCC)Cc1nc2c(c(=O)[nH]1)C1(CCCC1)Cc1ccccc1-2 | . | 35% | . | . | . | .
CCCCNc1c(-c2cccc(-c3cc(C(C)=O)cs3)c2)nc2ccc(C)cn12 | -103* | 1% | 21µM* | ? | 16µM* | 13µM*
Cc1cc(-c2nn(-c3ccccc3F)cc2CN2CCCC(C#N)C2)c(C)s1 (stereo not drawn) | . | 17% | . | . | . | .
CC(C)N=C1NN=C(c2ccc(F)cc2)CS1 | -1 | -17% | -8% | -9% | 18µM* | 23µM*
Fc1ccc(Nc2ncncc2-c2ccoc2)cc1 | . | 40µM* | . | . | -14% | -12%
COc1ccc(/C=C2\C(=O)N(Cc3ccc(F)cc3)CC(=O)N2Cc2ccccc2)cc1 | -20 | 440% | -20% | -23% | 23µM* | 26µM*
CCN1C(=O)c2ccccc2S(=O)c2ccc(C(=O)N3CCN(c4cccc(C)c4)C(C)C3)cc21 (stereo not drawn) | . | ? | . | . | ? | 16µM*
Cc1ccccc1-c1ccc2ncnc(NCCN3CCOCC3)c2c1 | . | ? | . | . | 5.8µM* | 7.3µM*
Oc1ccc(C[C@H]2CNCCN2CCc2cc(C(F)(F)F)cc(C(F)(F)F)c2)cc1 | ? | ? | ? | 0% | 10µM* | ?
COc1ccccc1CC(=O)Nc1cccc(C(=O)NC(C)(C)C)c1 | . | -33% | . | . | . | .
Cc1cc(Nc2nc3ccccc3c3nnc(C)n23)ccc1Br | . | 1% | . | . | ? | 18µM*

Source: PubChem
